Measured values as given in the supplement of paper PMC11732987, “Enantioselective OTUD7B fragment discovery through chemoproteomics screening and high-throughput optimisation” (Communications Chemistry, 2025).
A number with no mark means an inactive call.

Tests used:
Test in all cases: log2 ratio of Biotin-Ahx-Ub-VS probe labelling (fragment/DMSO); higher = less target engagement (more negative = stronger competition), active = hit call of the paper (q ≤ 0.05, log2 ratio ≤ -1)
Conditions in all cases: compound concentration: 200 uM; treatment time: 3 h
USP16 = USP16 (UniProt Q9Y5T5)
Chain of USP16 (Q9Y5T5 whole entry, looked up, the tested form may be a part): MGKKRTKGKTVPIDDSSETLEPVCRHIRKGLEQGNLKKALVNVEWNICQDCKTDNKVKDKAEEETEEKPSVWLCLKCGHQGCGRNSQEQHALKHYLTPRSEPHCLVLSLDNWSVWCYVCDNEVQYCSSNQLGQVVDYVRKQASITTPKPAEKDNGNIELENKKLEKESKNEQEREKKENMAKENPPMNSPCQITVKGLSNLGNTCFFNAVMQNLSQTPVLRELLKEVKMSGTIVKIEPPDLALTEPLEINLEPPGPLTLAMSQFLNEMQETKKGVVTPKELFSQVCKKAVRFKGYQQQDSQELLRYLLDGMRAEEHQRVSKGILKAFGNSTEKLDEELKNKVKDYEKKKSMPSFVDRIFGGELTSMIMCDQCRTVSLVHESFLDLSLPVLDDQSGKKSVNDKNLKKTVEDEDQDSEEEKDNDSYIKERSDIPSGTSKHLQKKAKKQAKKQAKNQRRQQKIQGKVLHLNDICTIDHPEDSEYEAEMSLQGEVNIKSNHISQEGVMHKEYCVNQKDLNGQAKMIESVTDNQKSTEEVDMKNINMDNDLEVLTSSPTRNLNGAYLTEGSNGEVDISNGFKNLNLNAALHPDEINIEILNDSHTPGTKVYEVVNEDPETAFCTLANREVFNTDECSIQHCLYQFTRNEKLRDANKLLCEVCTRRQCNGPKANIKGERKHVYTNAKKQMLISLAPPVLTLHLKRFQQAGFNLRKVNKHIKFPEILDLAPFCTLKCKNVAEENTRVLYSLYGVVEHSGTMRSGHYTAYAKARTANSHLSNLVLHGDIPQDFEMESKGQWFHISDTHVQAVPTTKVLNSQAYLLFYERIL
In short: (§1)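 Labelled DUBs from HEK293T lysate were NeutrAvidin-enriched, digested with LysC and trypsin, and run by diaPASEF LC-MS/MS. Before that, each 495 µg sample in Tris/CHAPS/IGEPAL buffer with protease inhibitors was treated in triplicate with fragment at 200 µM or vehicle for 3 h, then with Biotin-Ahx-Ub-VS at 0.5 µM final for 1 h. Values are average log2 ratios of fragment over vehicle by unpaired t-test, based on global-median-normalised Spectronaut label-free quantities from proteins with ≥2 unique peptides.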

USP19 = target: T1, USP19 (UniProt O94966)
T1 sequence (whole entry): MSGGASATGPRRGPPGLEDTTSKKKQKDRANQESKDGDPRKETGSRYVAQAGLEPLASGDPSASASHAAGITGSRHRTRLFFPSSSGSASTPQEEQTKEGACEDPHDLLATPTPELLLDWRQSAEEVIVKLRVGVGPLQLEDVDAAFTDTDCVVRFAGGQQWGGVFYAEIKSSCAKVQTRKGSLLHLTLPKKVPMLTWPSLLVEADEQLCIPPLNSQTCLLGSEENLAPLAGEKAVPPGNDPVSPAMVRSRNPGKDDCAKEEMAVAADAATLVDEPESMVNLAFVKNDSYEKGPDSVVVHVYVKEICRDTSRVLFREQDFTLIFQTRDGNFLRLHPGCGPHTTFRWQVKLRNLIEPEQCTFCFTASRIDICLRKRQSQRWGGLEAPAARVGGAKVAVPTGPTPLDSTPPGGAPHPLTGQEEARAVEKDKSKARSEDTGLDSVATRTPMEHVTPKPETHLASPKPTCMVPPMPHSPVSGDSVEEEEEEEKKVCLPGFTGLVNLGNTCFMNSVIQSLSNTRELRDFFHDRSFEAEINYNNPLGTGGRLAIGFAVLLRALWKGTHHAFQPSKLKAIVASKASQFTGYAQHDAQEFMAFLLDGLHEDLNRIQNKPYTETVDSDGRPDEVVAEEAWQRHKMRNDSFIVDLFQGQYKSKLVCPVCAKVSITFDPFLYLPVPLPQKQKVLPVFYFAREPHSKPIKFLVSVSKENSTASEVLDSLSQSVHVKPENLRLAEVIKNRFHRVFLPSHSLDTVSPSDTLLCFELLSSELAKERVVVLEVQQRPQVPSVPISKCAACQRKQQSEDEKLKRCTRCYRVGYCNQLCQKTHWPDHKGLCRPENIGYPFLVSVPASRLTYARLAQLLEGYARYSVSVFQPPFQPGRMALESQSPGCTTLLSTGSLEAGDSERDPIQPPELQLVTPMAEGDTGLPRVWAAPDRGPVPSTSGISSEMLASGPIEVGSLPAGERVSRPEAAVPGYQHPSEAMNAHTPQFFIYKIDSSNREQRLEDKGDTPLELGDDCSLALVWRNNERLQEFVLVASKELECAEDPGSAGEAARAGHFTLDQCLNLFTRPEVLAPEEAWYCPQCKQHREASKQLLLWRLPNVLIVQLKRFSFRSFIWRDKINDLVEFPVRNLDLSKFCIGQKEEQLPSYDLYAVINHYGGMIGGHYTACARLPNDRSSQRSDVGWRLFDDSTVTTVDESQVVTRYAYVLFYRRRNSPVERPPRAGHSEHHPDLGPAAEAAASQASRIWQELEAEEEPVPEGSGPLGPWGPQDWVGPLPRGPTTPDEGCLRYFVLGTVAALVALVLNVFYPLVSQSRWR
In short: as §1

USP24 = USP24 (UniProt Q9UPU5)
Chain of USP24 (Q9UPU5 whole entry): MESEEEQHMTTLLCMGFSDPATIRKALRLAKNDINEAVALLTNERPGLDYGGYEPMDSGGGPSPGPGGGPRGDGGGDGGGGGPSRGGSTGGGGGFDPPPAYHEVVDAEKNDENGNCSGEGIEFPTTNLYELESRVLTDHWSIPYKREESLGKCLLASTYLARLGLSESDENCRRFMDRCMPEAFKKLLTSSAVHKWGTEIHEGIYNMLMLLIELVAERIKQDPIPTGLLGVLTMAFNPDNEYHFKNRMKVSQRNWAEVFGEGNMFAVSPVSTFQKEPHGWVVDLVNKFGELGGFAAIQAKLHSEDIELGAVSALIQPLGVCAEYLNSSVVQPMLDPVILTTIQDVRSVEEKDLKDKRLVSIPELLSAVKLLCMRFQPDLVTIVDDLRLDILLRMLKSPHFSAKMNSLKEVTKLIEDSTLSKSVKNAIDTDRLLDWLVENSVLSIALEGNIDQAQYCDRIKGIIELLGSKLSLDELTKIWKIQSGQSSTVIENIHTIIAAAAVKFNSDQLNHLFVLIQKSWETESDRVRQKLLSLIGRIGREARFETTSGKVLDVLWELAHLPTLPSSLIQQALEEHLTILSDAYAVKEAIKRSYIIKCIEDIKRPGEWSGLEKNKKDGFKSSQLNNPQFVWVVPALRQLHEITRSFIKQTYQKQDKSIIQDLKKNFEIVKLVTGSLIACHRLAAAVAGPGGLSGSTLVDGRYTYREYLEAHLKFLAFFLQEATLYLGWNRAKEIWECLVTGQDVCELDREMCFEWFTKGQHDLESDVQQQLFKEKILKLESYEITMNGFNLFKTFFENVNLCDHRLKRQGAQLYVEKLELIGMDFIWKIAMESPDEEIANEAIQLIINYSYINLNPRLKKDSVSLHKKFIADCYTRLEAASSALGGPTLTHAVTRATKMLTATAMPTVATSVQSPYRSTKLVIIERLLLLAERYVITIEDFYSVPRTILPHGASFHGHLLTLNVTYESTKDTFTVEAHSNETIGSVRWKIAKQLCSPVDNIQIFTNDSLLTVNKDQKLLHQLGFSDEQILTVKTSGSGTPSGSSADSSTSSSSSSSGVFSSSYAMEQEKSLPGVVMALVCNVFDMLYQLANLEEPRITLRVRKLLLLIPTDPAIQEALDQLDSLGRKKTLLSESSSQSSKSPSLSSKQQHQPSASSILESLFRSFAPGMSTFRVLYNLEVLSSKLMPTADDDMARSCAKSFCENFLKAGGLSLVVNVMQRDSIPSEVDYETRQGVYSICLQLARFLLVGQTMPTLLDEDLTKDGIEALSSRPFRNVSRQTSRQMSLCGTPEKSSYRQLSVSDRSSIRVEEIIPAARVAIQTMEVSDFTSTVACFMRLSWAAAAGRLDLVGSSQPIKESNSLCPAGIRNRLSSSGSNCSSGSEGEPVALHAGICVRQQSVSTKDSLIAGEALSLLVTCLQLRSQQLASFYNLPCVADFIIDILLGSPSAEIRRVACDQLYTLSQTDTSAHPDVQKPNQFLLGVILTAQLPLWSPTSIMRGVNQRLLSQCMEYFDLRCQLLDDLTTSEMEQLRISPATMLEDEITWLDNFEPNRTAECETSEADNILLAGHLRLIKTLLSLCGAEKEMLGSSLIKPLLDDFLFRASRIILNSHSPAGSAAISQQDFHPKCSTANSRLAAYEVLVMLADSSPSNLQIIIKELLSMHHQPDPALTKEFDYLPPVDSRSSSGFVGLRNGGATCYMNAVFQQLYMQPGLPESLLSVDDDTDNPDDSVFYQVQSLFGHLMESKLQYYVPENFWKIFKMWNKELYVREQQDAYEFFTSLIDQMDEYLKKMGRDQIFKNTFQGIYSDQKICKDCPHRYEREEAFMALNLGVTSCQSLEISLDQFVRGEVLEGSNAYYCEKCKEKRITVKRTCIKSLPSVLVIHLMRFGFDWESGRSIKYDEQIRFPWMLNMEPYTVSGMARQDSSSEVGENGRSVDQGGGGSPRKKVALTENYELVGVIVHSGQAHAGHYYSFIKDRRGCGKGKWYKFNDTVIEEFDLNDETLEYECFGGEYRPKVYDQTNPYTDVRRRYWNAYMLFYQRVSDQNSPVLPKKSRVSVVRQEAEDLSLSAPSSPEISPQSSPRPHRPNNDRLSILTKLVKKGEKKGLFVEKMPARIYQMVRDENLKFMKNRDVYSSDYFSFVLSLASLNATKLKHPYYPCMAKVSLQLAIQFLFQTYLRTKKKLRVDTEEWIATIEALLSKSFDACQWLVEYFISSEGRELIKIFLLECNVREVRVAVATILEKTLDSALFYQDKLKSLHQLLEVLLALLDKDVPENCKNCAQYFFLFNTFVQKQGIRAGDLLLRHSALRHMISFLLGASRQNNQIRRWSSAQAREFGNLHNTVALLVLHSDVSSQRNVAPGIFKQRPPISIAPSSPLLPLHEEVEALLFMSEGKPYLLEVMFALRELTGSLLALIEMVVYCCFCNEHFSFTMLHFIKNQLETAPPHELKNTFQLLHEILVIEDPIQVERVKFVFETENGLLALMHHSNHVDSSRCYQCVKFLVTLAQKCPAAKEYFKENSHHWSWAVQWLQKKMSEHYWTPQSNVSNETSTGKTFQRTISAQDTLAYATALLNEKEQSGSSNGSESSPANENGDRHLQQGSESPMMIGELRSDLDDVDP
In short: as §1

USP25 = target: T2, USP25 (UniProt Q9UHP3)
T2 sequence (whole entry): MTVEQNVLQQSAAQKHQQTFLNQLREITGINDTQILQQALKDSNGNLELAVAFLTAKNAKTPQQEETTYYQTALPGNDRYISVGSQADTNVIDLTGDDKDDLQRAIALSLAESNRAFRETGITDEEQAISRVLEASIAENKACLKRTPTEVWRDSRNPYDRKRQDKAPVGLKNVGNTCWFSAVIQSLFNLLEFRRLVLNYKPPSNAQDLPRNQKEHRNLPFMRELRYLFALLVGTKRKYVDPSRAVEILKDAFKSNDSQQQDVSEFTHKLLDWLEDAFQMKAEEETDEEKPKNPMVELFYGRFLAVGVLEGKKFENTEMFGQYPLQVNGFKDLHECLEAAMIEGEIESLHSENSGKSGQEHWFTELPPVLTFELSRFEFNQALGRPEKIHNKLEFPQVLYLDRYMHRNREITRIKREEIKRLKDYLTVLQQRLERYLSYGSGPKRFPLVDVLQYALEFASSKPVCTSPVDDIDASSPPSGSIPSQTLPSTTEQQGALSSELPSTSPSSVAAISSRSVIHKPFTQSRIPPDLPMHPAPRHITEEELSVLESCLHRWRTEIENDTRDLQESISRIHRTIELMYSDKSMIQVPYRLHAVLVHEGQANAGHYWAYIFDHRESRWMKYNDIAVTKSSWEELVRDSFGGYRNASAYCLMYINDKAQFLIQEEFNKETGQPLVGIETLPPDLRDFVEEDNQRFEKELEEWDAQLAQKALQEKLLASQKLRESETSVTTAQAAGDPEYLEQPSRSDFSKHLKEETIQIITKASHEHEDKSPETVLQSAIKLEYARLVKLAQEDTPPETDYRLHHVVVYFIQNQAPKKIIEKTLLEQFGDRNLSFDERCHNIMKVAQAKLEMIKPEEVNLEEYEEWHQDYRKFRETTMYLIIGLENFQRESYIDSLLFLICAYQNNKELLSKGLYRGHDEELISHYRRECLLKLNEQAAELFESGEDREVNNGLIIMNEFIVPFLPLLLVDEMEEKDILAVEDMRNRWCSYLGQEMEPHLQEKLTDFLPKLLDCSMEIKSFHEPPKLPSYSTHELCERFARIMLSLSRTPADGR
In short: as §1

USP28 = target: T3, USP28 (UniProt Q96RU2)
T3 sequence (whole entry): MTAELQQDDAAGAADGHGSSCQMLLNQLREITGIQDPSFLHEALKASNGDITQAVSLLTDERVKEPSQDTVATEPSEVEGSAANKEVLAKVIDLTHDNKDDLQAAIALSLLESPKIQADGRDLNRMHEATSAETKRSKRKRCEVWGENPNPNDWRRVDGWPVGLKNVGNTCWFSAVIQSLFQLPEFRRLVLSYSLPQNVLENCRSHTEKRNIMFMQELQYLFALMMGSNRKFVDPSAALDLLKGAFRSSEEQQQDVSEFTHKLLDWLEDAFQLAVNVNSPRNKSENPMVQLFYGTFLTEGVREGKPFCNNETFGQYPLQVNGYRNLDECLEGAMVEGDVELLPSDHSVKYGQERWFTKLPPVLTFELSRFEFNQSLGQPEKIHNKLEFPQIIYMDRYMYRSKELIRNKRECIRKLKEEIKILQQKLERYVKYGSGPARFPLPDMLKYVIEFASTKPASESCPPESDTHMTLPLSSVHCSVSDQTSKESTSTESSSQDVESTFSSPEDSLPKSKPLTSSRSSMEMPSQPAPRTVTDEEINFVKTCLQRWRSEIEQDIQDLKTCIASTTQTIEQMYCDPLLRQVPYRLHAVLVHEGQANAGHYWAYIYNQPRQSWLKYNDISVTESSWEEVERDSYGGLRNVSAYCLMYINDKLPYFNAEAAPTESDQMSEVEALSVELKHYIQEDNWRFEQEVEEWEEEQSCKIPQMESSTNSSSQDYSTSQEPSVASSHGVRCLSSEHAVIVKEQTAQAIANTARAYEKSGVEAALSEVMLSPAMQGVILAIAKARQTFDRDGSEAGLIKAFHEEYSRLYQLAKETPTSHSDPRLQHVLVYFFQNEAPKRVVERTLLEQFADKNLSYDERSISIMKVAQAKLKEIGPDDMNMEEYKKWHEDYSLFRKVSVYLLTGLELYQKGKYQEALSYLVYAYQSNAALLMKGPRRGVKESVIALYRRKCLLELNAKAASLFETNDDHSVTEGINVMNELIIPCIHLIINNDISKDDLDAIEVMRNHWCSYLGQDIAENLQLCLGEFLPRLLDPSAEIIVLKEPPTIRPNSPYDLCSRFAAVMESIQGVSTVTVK
In short: as §1

O=C(CCl)N1CCOC(c2cccc(F)c2)C1 (stereo not given)
log2 ratio of Biotin-Ahx-Ub-VS probe labelling (USP16): 0.0465
log2 ratio of Biotin-Ahx-Ub-VS probe labelling (USP19): -0.335
log2 ratio of Biotin-Ahx-Ub-VS probe labelling (USP24): -1.13 (active)
log2 ratio of Biotin-Ahx-Ub-VS probe labelling (USP25): -0.541
log2 ratio of Biotin-Ahx-Ub-VS probe labelling (USP28): -0.953
